Screening data: PubChem BioAssay, several laboratories
NPR1 activator – GC-A stimulated cGMP production enhancers – HEK293 GC-A cells, cGMP TR-FRET, EC30 ANP, primary screen; Atrial natriuretic peptide receptor 1 (Homo sapiens), P16066; 0% at EC30 ANP, 100% saturating ANP; activation, % at 10 µM; 370,000 tested, 0.14% active; AID 1671463, 2021; in the data active = activation above about 40%
ADAM17 inh – ADAM17 inhibitors, primary screen, biochemical, QFRET | recombinant ADAM17, EDANS/DABCYL FRET peptide cleavage | inhibition, % at 6.95 µM | 370,000 tested, 0.83% active;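 active = inhibition above the mean of compounds lying between control limits plus 3 SD, set per campaign, cut at about 8.5% in these data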;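 note: 0% = DMSO-only wells as the low control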
Target sequence (P78536 215-824 limits assumed): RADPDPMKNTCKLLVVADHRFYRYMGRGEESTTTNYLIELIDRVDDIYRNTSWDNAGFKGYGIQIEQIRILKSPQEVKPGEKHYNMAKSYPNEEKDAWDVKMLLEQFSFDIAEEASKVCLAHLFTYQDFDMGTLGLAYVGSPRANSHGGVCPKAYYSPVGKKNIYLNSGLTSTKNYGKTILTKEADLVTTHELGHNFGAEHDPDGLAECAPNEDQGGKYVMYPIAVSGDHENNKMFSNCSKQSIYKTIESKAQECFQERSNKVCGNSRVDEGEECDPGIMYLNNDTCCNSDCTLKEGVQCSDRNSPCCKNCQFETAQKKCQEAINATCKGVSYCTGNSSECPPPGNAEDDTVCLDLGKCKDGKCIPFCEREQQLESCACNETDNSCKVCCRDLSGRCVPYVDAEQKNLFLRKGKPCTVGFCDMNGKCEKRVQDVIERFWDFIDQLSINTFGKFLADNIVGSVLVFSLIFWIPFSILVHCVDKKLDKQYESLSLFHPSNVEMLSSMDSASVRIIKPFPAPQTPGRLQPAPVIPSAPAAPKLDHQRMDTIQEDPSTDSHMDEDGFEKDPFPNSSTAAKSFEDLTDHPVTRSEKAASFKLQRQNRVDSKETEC
NPR2 activator – human GC-B receptor activators, primary screen, HEK293 GC-B cells, cGMP TR-FRET, EC30 CNP. activation, % at 10 µM. Atrial natriuretic peptide receptor 2 (Homo sapiens), P20594. 0% at EC30 CNP, 100% saturating CNP. 370,000 tested, 0.11% active;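 active = activation at 10 µM reaching about 35% in either raw or pattern-adjusted values, limit read from the data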
ADAM10 inh – human ADAM10 inhibitors, primary screen, biochemical, QFRET, HTS | Disintegrin and metalloproteinase domain-containing protein 10 (Homo sapiens), O14672 | recombinant ADAM10, EDANS/DABCYL FRET peptide cleavage, 3 h | inhibition, % at 7 µM | 370,000 tested, 0.62% active | AID 720582, 2013;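 active = inhibition above a per-campaign cutoff equal to the mean of compounds falling between control-based bounds plus 3 SD, cut at about 20% in these data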;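 note: 0% = DMSO wells while the 100% control is not disclosed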
ADAM10 counter – ADAM10 inhibitors, counter-screen for ADAM17 exosite inhibitor project, biochemical, FRET, human ADAM10 | shares compounds with ADAM17 inh | recombinant ADAM10, EDANS/DABCYL FRET peptide cleavage, 3 h | inhibition, % at 6.95 µM | 2,900 tested, 47% active | AID 743256, 2014;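 active = mean inhibition over the triplicate runs exceeds the activity threshold set in the earlier primary screen, cut at about 20% in these data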;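 note: 0% = DMSO wells and 100% = marimastat wells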
ADAM17 confirm – ADAM17 inhibitors, hit retest, confirmation, biochemical, QFRET peptide cleavage. shares compounds with ADAM17 inh. recombinant ADAM17, EDANS/DABCYL QFRET peptide cleavage. inhibition, % at 6.95 µM. 2,900 tested, 65% active. AID 743257, 2014;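 active = mean inhibition across replicates above the hit cutoff set in the primary screen, cut at about 8.5% in these data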;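 note: 0% = DMSO wells and 100% = marimastat wells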
Numbers without * were called inactive; x = no result shown. The list is not random: actives were taken first. Their share in the collection is about 1.3%.

SMILES	NPR1 activator	ADAM17 inh	NPR2 activator	ADAM10 inh	ADAM10 counter	ADAM17 confirm
N#CC1c2ccccc2C=CN1C(=O)c1ccccc1 (centres undefined)	5	-2	3	1	x	x
COc1ccc(S[C@]2(C(=O)N3CCCC3)CC(=O)N(C(=O)/C=C/c3ccccc3)[C@@H]2c2ccc(OC)cc2)cc1	-2	2	13	5	x	x
C[C@@H]1[C@@H](c2ccccc2)c2cc3ccccc3nc2-c2nc3ccccc3cc2[C@@H]1C(=O)N1CCCC1	0	2	2	2	x	x
COC(=O)CN(c1cccc(C)c1)S(=O)(=O)c1ccccc1	-2	-1	-1	9	x	x
Cc1cccc(NC(=O)C2(c3ccc([N+](=O)[O-])cc3)CCCC2)c1	-18	9.3*	-12	-4	10	7
CCCNC(=O)C1(C)CCN1C(=O)c1ccccc1CCc1ccccc1 (centres undefined)	-3	8.8*	-8	7	-3	0
Cc1cc(NC(=O)CSCC(=O)OCC(=O)c2ccc(Br)cc2)no1	-2	-4	-2	-12	x	x
CCc1cc(C(=O)OC)c(NC(=O)C2CC(=O)NN2Cc2ccccc2)s1 (centres undefined)	-5	9.3*	0	5	15	15*
O=S(=O)(Nc1ccc(-c2cn3c(n2)SCC3)cc1)c1cc(F)ccc1F	1	0	-1	-3	x	x
C=CCn1c(SCC(=O)Nc2ccccc2-c2ccccc2)nnc1-c1ccc(Cl)cc1	-8	9.3*	3	16	22*	15*
Cc1c2cnn(CC(=O)NCCN3CCOCC3)c(=O)c2c(C)n1Cc1ccc(F)cc1	3	-7	0	-7	x	x
Cc1ccc(N(CC(O)Cn2c3ccccc3c3ccccc32)S(C)(=O)=O)cc1 (centres undefined)	-28	5	-11	19	x	x
C[C@H](NC(=O)c1nc[nH]c1C(=O)NCC(=O)OCc1ccccc1)C(=O)OCc1ccccc1	3	6	5	12	x	x
CCN(CC(=O)Nc1c(F)cccc1F)C(=O)c1ccc(S(=O)(=O)N2CCC(C)CC2)cc1	1	10*	-1	12	10	7
COc1ccc(CN2C(=O)CN(S(C)(=O)=O)CC2(C)C(=O)NC(C)C)cc1OC (centres undefined)	-4	-2	7	-18	x	x
COCCCn1c(=O)c2ccccc2n(Cc2ccc(C)cc2)c1=O	18	1	19	6	x	x
O=C(CCNS(=O)(=O)c1ccccc1C(F)(F)F)NCCCSc1ccccc1	-4	8.7*	-6	9	14	10*
O=C(CCn1nc(-c2ccccc2)c2ccccc2c1=O)N1CCN(c2ccccc2)CC1	-17	10*	-16	12	6	8
COc1ccc(CCNc2oc(COc3ccc(Br)cc3)nc2C#N)cc1OC	10	10*	-3	18	34*	19*
COc1ccc(-n2nc(C(=O)NCC(=O)NCc3ccc(F)cc3)c3ccccc3c2=O)cc1OC	-2	-4	-3	-6	x	x
CCc1nc2ccc(C(=O)N(C)CCN(C)C)cn2c1N(C)Cc1cc2ccccc2s1	-15	-4	-14	-6	x	x
CCOC(=O)c1c(C)[nH]c(C)c1S(=O)(=O)NCCc1sccc1C	-5	9.0*	4	6	4	7
O=C(OCc1nc2scc(-c3ccccc3)c2c(=O)[nH]1)c1cc(Cl)ccc1[N+](=O)[O-]	0	8.6*	-4	12	1	4
CCOC(=O)[C@H]1[C@H]2COc3ccc(Cl)cc3[C@@H]2N2C(=O)c3cc(Cl)ccc3NC(=O)[C@@]12C	-6	8	-14	16	x	x
O=C(/C=C/c1ccc(Br)cc1)c1ccc(NC2=NCCCS2)cc1	-22	8.8*	-9	14	26*	13*
SMILES	NPR1 activator	ADAM17 inh	NPR2 activator	ADAM10 inh	ADAM10 counter	ADAM17 confirm
CCOC(=O)c1c(-c2ccccc2)csc1NC(=O)CSc1nncs1	4	9.0*	4	14	17	13*
CCOC(=O)C1=C(c2ccccc2)NC(=S)NC1c1cc([N+](=O)[O-])ccc1OC (centres undefined)	-19	9.2*	-19	12	10	6
Cc1ccc([C@@H]2CC=C(C(=O)O)[C@H](c3ccc(C(C)(C)C)cc3)N2S(=O)(=O)c2ccc(C)cc2)cc1	-2	4	-1	18	x	x
COc1ccccc1NS(=O)(=O)c1cc(NC(=O)Nc2ccccc2)ccc1N1CCCCC1	-2	8.8*	2	13	4	8
O=C(CC(c1ccccc1)c1ccccc1)Nc1ccc2c(c1)OCCO2	0	12*	-1	16	16	14*
CC(C)(C)c1ccc(Cn2cnc(-c3ccc([N+](=O)[O-])cc3)c2)cc1	4	4	1	5	x	x
COc1cc2c(cc1NC(=O)COC(=O)[C@@H](NS(=O)(=O)c1ccccc1)C(C)C)oc1ccccc12	1	11*	1	19	-5	5
O=C(Nc1cccc(S(=O)(=O)NCc2ccco2)c1)c1cc(-c2ccccc2)nc2ccccc12	-14	10*	-5	16	31*	17*
CCCCN(CCCC)CCNC(=O)c1cn(C)c2ccc(S(=O)(=O)N3CCCC3)cc2c1=O	0	9.4*	3	-5	-6	2
CCc1ccc(C(C)NC(=O)/C(C#N)=C\c2cn[nH]c2-c2ccccc2)cc1 (centres undefined)	2	11*	-6	17	35*	17*
COc1ccc2nc(NC(=S)N(C)C)sc2c1	8	13*	2	6	-10	1
Cc1ccc(Sc2ncccc2COC(=O)Nc2c(C)cccc2C)cc1	1	7	-6	16	x	x
COc1ccc(N=Cc2c(C)[nH][nH]c2=O)cc1	-3	8.8*	-7	7	13	7
Cc1ccc(-c2nc3cnccn3c2Nc2ccc3c(c2)OCO3)o1	18	-4	17	-22	x	x
Cc1[nH][nH]c(=O)c1C=Nc1ccc(C(F)(F)F)cc1	-2	-1	8	-4	x	x
C=CC[C@@H](CC(=O)N(CCO)Cc1ccccc1)C(=O)N[C@H](COC(=O)[C@@H](CC=C)CC(=O)OC(C)(C)C)Cc1ccccc1	-9	18*	-8	28*	39*	18*
COC(=O)Nc1ccc2c(c1)Nc1ccccc1CC2	6	4	-4	-2	x	x
CCOC(=O)C1C(C(=O)OCC)C(C)(C)C1N(C)C (centres undefined)	1	0	4	-10	x	x
